# Source: ChEMBL document CHEMBL3988442, “University of Dundee, Small-Polar-MMV Screening Library” (2021)
# About 13,000 (27%) of roughly 48,000 compounds showed an effect of 50% or more. Some of the results follow.
# System: Wolbachia pipientis
# Assay: Anti-Wolbachia Cell-Based Screen
# Assay type: functional
# Parameters: scale not given: in the data most compounds retested in dose-response had high values
# Conditions: 5 µM
row,Structure (SMILES),Percent Effect [%]
1,Cc1ccc(CN2CCCC3(CCN(Cc4ccoc4)CC3)C2)cc1.O=C(O)C(F)(F)F.O=C(O)C(F)(F)F,12.66
2,O=C(O)C(F)(F)F.O=S(=O)(C1CC1)N1CCO[C@H]2[C@@H](Oc3ncccc3F)CC[C@@H]21,120.5
3,Cc1nc2c(c(N3CCCOCC3)n1)CCN(C(=O)N1CCCC1)CC2,0.8074
4,COCCNC(=O)Cn1cc2c(n1)c(C)nn2C,124.1
5,COCc1ncc(CN2CCC(Oc3ccccc3OC)CC2)cn1,3.684
6,N#Cc1cccc(NC2CC(=O)N(C3Cc4ccccc4C3)C2)n1 (centres undefined),5.834
7,CC(=O)N1CCC(C(=O)N(C)[C@@H]2CCC[C@@H](N3CCCC3)[C@@H]2O)CC1,-16.02
8,Cc1nc(CN2C(=O)C[C@@H]3[C@@H]2CCN3CC2CCOCC2)cs1.O=C(O)C(F)(F)F,145.4
9,O=C(C1CC(=O)N(c2ccccc2Br)C1)N1CCCCCC1 (centres undefined),6.985
10,Cc1cnn(CCNCc2ccc(C#N)cc2F)c1,-2.376
11,O=C(CN1CCCCC1Cn1cncn1)NCCOc1ccccc1 (centres undefined),140
12,N#Cc1cn(C2CC2)c(=O)n(CC(O)c2ccccc2F)c1=O (centres undefined),-13.9
13,O=C(NCCC(=O)N1CCCC1)C(OC1CCCC1)c1ccccc1 (centres undefined),-0.3907
14,NCC1Cc2cccc(-c3nccc(N4CCC(O)CC4)n3)c2O1 (centres undefined),-9.933
15,Cc1noc(C2CCN(C(=O)CCc3nccs3)CC2)n1,4.096
16,CC(C)Cc1cc(C(=O)NC(C)(CO)CO)n(C)n1,11.8
17,CC(C)(C)C(=O)N1CCC(c2nc(O)cc(-c3ccccn3)n2)CC1,-20.96
18,CC(=O)N1CCCN(C(=O)NC(C)c2csc3ccccc23)CC1 (centres undefined),-8.175
19,CN(CCOCC1CC1)C(=O)Nc1ccc([S+](C)[O-])cc1 (centres undefined),90.95
20,O=c1c2cccnc2cnn1CC(O)c1cccc(Cl)c1 (centres undefined),-24.01
21,COC(=O)NCC(=O)N(C)CC1Cc2ccccc2CN1C (centres undefined),-16.07
22,CC(C)C1CN(S(=O)(=O)c2ccc(C#N)cc2)CCS1 (centres undefined),-10.5

row,Structure (SMILES),Percent Effect [%]
1,CN1CC(=O)N(c2cccc(F)c2)CC12CCN(Cc1cccnc1)C2.O=C(O)C(F)(F)F.O=C(O)C(F)(F)F.O=C(O)C(F)(F)F (centres undefined),-7.08
2,O=C(c1ccc(=O)[nH]n1)N1CCNCC1c1ccccc1 (centres undefined),145.5
3,Cc1cnn(-c2ccc(S(N)(=O)=O)cc2F)c1,-6.422
4,COc1cc(NC(=O)NCc2ccccn2)cc(OC)c1,6.3
5,c1ccc2c(c1)CC(Cc1cc(N3CCCC3)cnn1)CO2 (centres undefined),9.635
6,O=C(O)C(F)(F)F.O=C(O)C(F)(F)F.c1csc(CN2Cc3nc(CN4CCCC4)oc3C2)c1,109.9
7,Clc1ccc(NCc2nnc(C3CC3)o2)cc1Cl,-1.785
8,Cc1noc(CNc2ccccc2CC(=O)N(C)C)n1,-7.553
9,Cc1ccoc1C(=O)N1CCCC2(CCCN2S(C)(=O)=O)C1 (centres undefined),-9.811
10,O=C1CC[C@H]2CN(Cc3cccnc3)CC[C@H]2N1CCc1c[nH]cn1,-39.87
11,CC(C)c1noc(CCC(=O)NCC(c2ccco2)N2CCCC2)n1 (centres undefined),-11.99
12,CCc1cnc(CN2CCCC2c2noc(C3CC3)n2)o1 (centres undefined),2.963
13,CS(=O)(=O)c1ccc(CNC(=O)N2CCC(c3ccccc3)CC2)cc1,-1.969
14,CC1(C)Cc2nc(C(C)(C)C)ncc2C(NC(=O)Cc2nnn[nH]2)C1 (centres undefined),84.56
15,CN(c1ncccc1CNS(=O)(=O)N1CCOCC1)C1CCCCC1,1.985
16,CCOc1nnc(CN(CC)CC(=O)NC(C)C)s1,101.2
17,CN(C)C(=O)c1nc(-c2ccc(S(C)(=O)=O)cc2)c2cnccn12,107.6
18,O=C(Cc1cn2ccccc2n1)N1CCCC(n2cccn2)C1 (centres undefined),62.83
19,Cn1ncnc1-c1ccnc(NCCCc2ccncc2)n1,-3.782
20,CCn1nc(C)c2ccn(CC(=O)NC3CC3)c(=O)c21,112.9
21,CCOC(=O)N1CCC(NCC2CCN(c3cnn(C)c(=O)c3)C2)CC1 (centres undefined),-6.682
22,CCc1nc2n(n1)CC(NCC(=O)Nc1nccs1)CC2 (centres undefined),-6.343

row,Structure (SMILES),Percent Effect [%]
1,CCc1nnc2n1CCN(C(=O)c1cnc(-c3cccs3)s1)C2,-0.7102
2,COCCN(C(=O)c1ccsc1)c1ccc(C#N)cc1,-12.97
3,COc1ccc(S(=O)(=O)NC(=O)c2ccccc2F)cc1OC,-11
4,CCS(=O)(=O)c1ccc(N2CCC(NC(=O)C3CCCCC3)CC2)cc1,14.13
5,CC(C)(NS(C)(=O)=O)C(=O)NCCc1csc2ccccc12,9.786
6,CCN(CC(=O)NC)C(=O)c1csc(Cc2ccccc2)n1,-20.14
7,COc1cc(CC(=O)Nc2cccc(C(=O)N(C)C)n2)ccc1C,-9.433
8,Cc1ncc(C(=O)N2CC(C(=O)N3CCOCC3)C2)c(C)n1,106.6
9,O=C(NCC1CCCCO1)c1ccc(-c2ccco2)[nH]c1=O (centres undefined),3.575
10,COC1CCCN(Cc2cc(O)c3cc(C)cc(C)c3n2)C1 (centres undefined),-4.558
11,O=C(O)CCc1nc2nccc(C(F)(F)F)n2n1,112.1
12,O=C(Nc1ccc(S(=O)(=O)Nc2ccccc2)cc1)N1CCCC1,10.15
13,O=C(NCCn1ccnc1)NCC(c1ccco1)N1CCCCC1 (centres undefined),-2.241
14,CCS(=O)(=O)CCNc1nc(C2CCCC2)nc2c1cnn2C,3.087
15,CNc1cc(C)nc(N2CCN(Cc3ccccc3)CC(O)C2)n1 (centres undefined),10.53
16,N#Cc1ccc(OCCOc2ccccc2C(=O)N2CCOCC2)cc1,2.422
17,CCO[C@H]1CC[C@H]2[C@H]1OCCN2C(=O)CC1=CCCCC1,80.53
18,CCNC(=O)C1CCN(Cc2ccc(C(=O)Nc3cnns3)cc2)C1 (centres undefined),106
19,CC(C)N(C(=O)Cn1nc2n(c1=O)CCCCC2)C1CCC1,81.53
20,Fc1ccc(OCCCNC2=NCCN2)cc1.I,63.04
21,c1ccc(CCCN2CC[C@H](c3nnc(-c4ccccc4)o3)C2)cc1,-1.621
22,Cc1ccc(-n2nnc(C(=O)NCC3(CO)CC3)c2C2CC2)cc1,112.7

row,Structure (SMILES),Percent Effect [%]
1,CN(C)C(=O)N1CCCn2nc(CNC(=O)CCc3ccsc3)cc2C1,-5.491
2,Cc1cccc(CCC(=O)NCC2CCCN2c2cccnn2)c1 (centres undefined),7.373
3,CN(Cc1ccccc1)CC(C)(C)NC(=O)c1ccc(C(N)=O)cn1,12.65
4,Cc1ccc(F)c(OC2(C(=O)O)CCN(C(=O)c3ccccc3)CC2)c1,-18.21
5,Fc1cccc(N2CCc3ncnc(C4CC4)c3CC2)c1,8.314
6,CN(C)C(=O)[C@@H]1C[C@@H]2CCN(C3CCOCC3)C[C@H]2O1.O=C(O)C(F)(F)F,104.8
7,Cc1n[nH]cc1CNC(=O)CCCc1cccs1,-6.834
8,Cc1nc2ccnn2c(C)c1CCC(=O)N1CCN(C2CC2)CC1,0.559
9,Cc1nnc(C[C@@H]2COC[C@H]3CN(C(=O)c4ccco4)C[C@@H]23)o1,-16.71
10,CN(C)CCN1C(=O)C[C@@H]2[C@@H]1CCN2S(=O)(=O)c1ccccc1.O=C(O)C(F)(F)F,-18.17
11,Cc1cc(C)nc(CCNC(=O)[C@H]2CNC[C@@H](C(=O)N3CCCC3)C2)n1,4.192
12,O=C(O)C(F)(F)F.O=C(O)C(F)(F)F.c1cnc(N2CCOCC3(CCCN(CC4CC4)C3)C2)cn1 (centres undefined),-18.67
13,COC(=O)C(C)N(Cc1cc(=O)n(C)c(=O)n1C)C1CC1 (centres undefined),5.049
14,COCC(=O)N1CCOC(c2cccc(-c3cncnc3)n2)C1 (centres undefined),151.1
15,O=C(Cn1nnc(-c2ccc(F)cc2)n1)N1CCOCC(O)C1 (centres undefined),-9.782
16,CNC(=O)[C@@H](C1CCCCC1)N1CCC[C@H]1C(=O)N(C)CCN(C)C.Cl.Cl,6.649
17,Cc1nc2c(c(=O)n1C)CCN(C(=O)CCc1ccccc1O)CC2,-32.69
18,O=C(O)C(F)(F)F.O=S(=O)(C1CC1)N1CCc2ncnc(N3CCCC3)c2CC1,105.6
19,CC(C)(C)C(=O)NC(c1nccs1)C1CCN(CC2CCCCC2)CC1.Cl (centres undefined),130.3
20,Cc1cc(C)n(CC2CCCN2CCCS(=O)(=O)N(C)C)n1 (centres undefined),-14.18
21,Cc1cccc2c1cnn2CCCNC(=O)C(C)C,-3.766
22,CN(C)CC1(O)CCN(S(=O)(=O)c2cccc(F)c2)C1 (centres undefined),142.4

row,Structure (SMILES),Percent Effect [%]
1,CCCc1cc(CNC(=O)C2CCOc3ccccc3C2)on1 (centres undefined),6.963
2,Cc1oc(NC(=O)C(C)N2CCN(C(=O)C3CC3)CC2)c(C#N)c1C (centres undefined),9.3
3,CCCS(=O)(=O)N1C[C@H]2C[C@H](C(=O)N(C)C)[C@@H](C1)O2,1.854
4,Cc1cccc(N2CCCC3(C2)CN(S(=O)(=O)C2CC2)CCO3)c1.O=C(O)C(F)(F)F (centres undefined),-4.65
5,O=c1ccn(Cc2nc(-c3ccccc3F)cs2)c(=O)[nH]1,-9.097
6,O=C(NCc1ccccc1)NCC(O)c1cccc(F)c1 (centres undefined),95.34
7,CNC(=O)CNC(=O)c1ccc(-c2scnc2C)nc1,75.09
8,Cc1noc(CNc2ccc(CC(=O)N3CCSCC3)cc2)n1,-10.08
9,c1csc(CNCC2COCc3c(-c4ccsc4)nnn3C2)n1 (centres undefined),-12.98
10,COCc1cc(CC2(NCc3ccccc3Cl)COC2)no1,-15.27
11,COc1ccc(CN2CCOC3(CCCN(c4nnc(C)o4)C3)C2)cc1.O=C(O)C(F)(F)F (centres undefined),-9.107
12,Cc1nccn1-c1cncc(C2CCCN2Cc2cccnc2)n1 (centres undefined),117.3
13,COC(=O)C(NC(=O)COC1CCCC1)c1cc(F)ccc1F (centres undefined),0.6159
14,Cc1cc(N(C)C)nc(N2CC(n3cccn3)C2)n1,-0.4027
15,CCCc1n[nH]cc1C(=O)N1CCCC(c2nccn2CC2CC2)C1 (centres undefined),2.109
16,O=C(O)C(F)(F)F.O=C(c1ccno1)N1CCc2ncnc(-c3ccncc3)c2CC1,111.4
17,Cc1noc([C@@H]2C[C@H]3CN(Cc4ccc5c(c4)OCO5)C[C@H]3O2)n1.O=C(O)C(F)(F)F,-40.6
18,CC(=O)N1CCCC1c1nnn2cc(NCc3cccnc3)ccc12.O=C(O)C(F)(F)F.O=C(O)C(F)(F)F (centres undefined),4.094
19,COc1ccccc1N1CCCC(NC(=O)Nc2cccnc2)C1 (centres undefined),-7.582
20,O=C([C@@H]1C[C@@H]2CCN(C3CCOCC3)C[C@@H]2O1)N1CCOCC1,114
21,Cc1ccsc1CNC(=O)c1ccc(N2CCNC2=O)cc1,1.647
